# Laboratory results published in PubChem BioAssay AID598 (SRMLSC, 2007).
# Out of some 85,000 compounds screened, about 5,100 (6%) were called active. What follows is part of a selection rich in actives, with near analogues and random picks from the rest. A number with no mark means an inactive call.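 Rule for the calls: active = viability at or below 40%; inactive = viability above 40%.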
# Assay: H69AR cell viability reduction – human, 86K library, primary screen (AID 598);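 note: multidrug resistant small cell line overexpressing MRP-1 efflux transporter; 100% = mean luminescence of untreated control wells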
# Conditions: H69AR lung tumor viability, ATP luminescence, 72 h; at 10 µM; active compounds read low
row,SMILES,viability
1,COC(=O)C1=C(C)N=C2SC(C)C(=O)N2C1/C=C/c1ccccc1 (configuration not stated),85.8%
2,O=C(COC(=O)c1n[nH]c2ccccc12)NCc1ccccc1,96.7%
3,COc1ccc(C(C#N)Nc2ccc(C)cc2)cc1 (configuration not stated),89.5%
4,COC(=O)c1sccc1-n1cccc1C(=O)C(=O)N1CCCCC1,95.1%
5,CCc1cccc(C)c1N(C(=O)Cn1c(CO)nc2ccccc21)C(C)COC (configuration not stated),71%
6,Cc1cc(=O)oc2ccc(OCC(=O)O)cc12,97.4%
7,COC(=O)C1C(=O)NCC1c1ccc(C)cc1 (configuration not stated),82.2%
8,N#Cc1c2c(c(N3CCN(CCO)CC3)n3c1nc1ccccc13)CCCC2,85.5%
9,CCCCOc1ccc(CSC(=N)N)cc1[N+](=O)[O-],5.08% (active)
10,Cc1ccc2c(Cl)c(C(=O)NCCCn3ccnc3)sc2c1,88.9%
11,CCOC(=O)c1nnn(-c2nonc2-n2cccc2)c1CN1CCC(C(=O)OCC)CC1,70.5%
12,OC(COc1cccc2ccccc12)CN1CCN(c2ccccn2)CC1 (configuration not stated),86.3%
13,Cc1cccc(OCCCC(=O)Nc2ccc(S(=O)(=O)N3CCCC3)cc2)c1,89.2%
14,COc1ccc(-c2oc(/N=C/N3CCCC3)c(C#N)c2-c2ccc(OC)cc2)cc1,99.1%
15,CC(C)(C)C1CCc2c(sc3nc(SCC(N)=O)nc(N)c23)C1 (configuration not stated),2.44% (active)
16,Cc1ccccc1NC(=O)c1cnn(-c2ccccc2)c1NC(=O)c1ccco1,84.4%
17,Cc1nn(C)c(C)c1S(=O)(=O)N1CCc2ccccc21,95.6%
18,COc1ccc(-n2nnnc2SCc2nc(N)nc(N3CCOCC3)n2)cc1,94.2%
19,CCOc1ccc(C(O)Cn2c(=N)n(CCN3CCCCC3)c3ccccc32)cc1 (configuration not stated),44.7%
20,COc1ccc(CNc2ccc3c(c2)CCC3)cc1OC,104%
21,COc1ccc(CCNS(=O)(=O)c2ccc(Cl)s2)cc1OC,93%

row,SMILES,viability
1,CCOC(=O)c1[nH]c(C)c(C(=O)OCC(=O)N2c3ccccc3CC2C)c1C (configuration not stated),87%
2,CCOC(=O)c1cc2cc(-c3c(C(=O)OCC)oc4cc(O)cc(O)c4c3=O)ccc2o1,16.6% (active)
3,Cn1ccs/c1=N\S(=O)(=O)c1ccc(C(C)(C)C)cc1,89.4%
4,CC(C)CCNC(=O)CC1C(=O)N(Cc2ccccc2)C(C)c2nc3ccccc3n21 (configuration not stated),102%
5,O=C1C=C(c2ccc(Cl)cc2)C(=O)N1Nc1ccccc1,1.17% (active)
6,CCCCn1c(SCC(=O)N2CCC(C(=O)OCC)CC2)nc2cc(S(N)(=O)=O)ccc21,48.4%
7,FC(F)(F)c1cc(-c2ccco2)nc(NCc2ccc(Cl)cc2)n1,101%
8,CCOc1ccccc1C(=O)NC1CC2CCCC(C1)N2Cc1ccccc1 (configuration not stated),72.2%
9,Cc1ccc(OCC(=O)Nc2ccc(-c3nnc(-c4ccco4)o3)cc2)cc1,90.5%
10,O=C(NCc1ccco1)c1cc(-c2cccnc2)nc2ccc(Cl)cc12,68.3%
11,CCCCc1nc2ccccc2c(=O)n1NC(=O)c1c(O)c2cccc3c2n(c1=O)CC3,70.7%
12,COc1cccc2cc(C(C)N(CCCN3CCOCC3)C(=O)Nc3ccc(Cl)cc3)oc12 (configuration not stated),31.7% (active)
13,CC(=O)c1ccc(S(=O)(=O)N2CCN(c3nc4c(C)c(C)ccc4cc3C#N)CC2)cc1,36% (active)
14,CCOC(=O)c1cnc(SC)nc1Sc1ccc(Cl)cc1Cl,85.4%
15,CCOC(=O)c1c(C)oc2cc(Br)c(OCC(N)=O)cc12,80.2%
16,CCCCCN1CC(O)=C(c2nc(-c3ccc(Cl)cc3)cs2)C1=N,99%
17,Cc1cccc2c1N(CC(=O)OC(C)C)C(=O)C2=O,71.7%
18,CCC(=O)Nc1sc(C(=O)N2CCCCC2)c(C)c1C#N,96.9%
19,CCn1c(=O)cc(OCC(=O)NCCCN2CCN(c3cccc(Cl)c3)CC2)c2ccccc21,43.8%
20,Cc1ccc(S(=O)(=O)N2CCN(S(=O)(=O)N3CCOCC3)CC2)cc1,93.1%
21,CCN(c1ccccc1)S(=O)(=O)c1cccc(C(=O)O)c1,103%

row,SMILES,viability
1,CCOC(=O)N1CCN(C(=O)c2ccc3c(c2)N(Cc2ccc(C)cc2)CCS3)CC1,30.8% (active)
2,O=C(Nc1ccccc1)c1ccc2c(c1)OCO2,82.3%
3,Fc1ccc2nc(N3CCCCC3)sc2c1,90%
4,Cc1ccc(NC(=O)N2CCC(O)(c3cccnc3)CC2)cc1,78.4%
5,CN1CCN(CCCNC(=O)c2cc3c(=O)oc4ccccc4c3s2)CC1,87.3%
6,CCOC(=O)Cc1csc(NC(=O)Nc2ccccc2)n1,96.7%
7,CCCOC(=O)c1[nH]c2c(c1C)C(=O)CC(c1cccs1)C2 (configuration not stated),34.2% (active)
8,COc1ccc(C(C)=O)cc1CN1C(=O)NC2(CCCCC2C)C1=O (configuration not stated),93.7%
9,CCOc1cc(NC(=O)c2ccco2)c(OCC)cc1NC(=O)COc1ccccc1,91.9%
10,Cc1ccc2nc(SC(C)C(=O)NCc3ccco3)[nH]c2c1 (configuration not stated),85.7%
11,COc1ccc(OC)c(Nc2nc(-c3ccc(O)c(O)c3)cs2)c1,30.8% (active)
12,COc1ccc2c(Cl)c(C(=O)NCc3ccco3)sc2c1,91.4%
13,CCOC(=O)c1cc2ccccc2nc1C,101%
14,CCOC(=O)c1sc(=S)n(-c2cccc(OC)c2)c1N,97.3%
15,Cc1ccc(C(CC(=O)O)Nc2nc(N3CCCCC3)nc(N3CCCCC3)n2)cc1 (configuration not stated),108%
16,COC(=O)/C(NC(C)=O)=C(\C)c1ccc(Cl)cc1,102%
17,CCOc1cccc(-n2nnnc2-c2ccc(OC)cc2)c1,15.2% (active)
18,CCOC(=O)N1CCC(Nc2c(NCCCN3CCN(CC)CC3)c(=O)c2=O)CC1,112%
19,Cc1nc2ccc(C(=O)O)cc2[nH]1,91.7%
20,O=C1CCCc2nn(-c3ccccc3)nc21,87.6%
